# TDP1 inh – blocks human tyrosyl-DNA phosphodiesterase 1; Q9NUW8; recombinant TDP1, AlphaScreen DNA substrate cleavage; Potency, µM (top dose mostly 130 µM), inactives show at the top dose activity change, negative = inhibition, most hits filed as inhibitors; 350,000 compounds, 0.28% hits; AID 485290; note: nearly all actives have a fitted effect of over 40% in size
# Target sequence (Q9NUW8 whole entry, looked up): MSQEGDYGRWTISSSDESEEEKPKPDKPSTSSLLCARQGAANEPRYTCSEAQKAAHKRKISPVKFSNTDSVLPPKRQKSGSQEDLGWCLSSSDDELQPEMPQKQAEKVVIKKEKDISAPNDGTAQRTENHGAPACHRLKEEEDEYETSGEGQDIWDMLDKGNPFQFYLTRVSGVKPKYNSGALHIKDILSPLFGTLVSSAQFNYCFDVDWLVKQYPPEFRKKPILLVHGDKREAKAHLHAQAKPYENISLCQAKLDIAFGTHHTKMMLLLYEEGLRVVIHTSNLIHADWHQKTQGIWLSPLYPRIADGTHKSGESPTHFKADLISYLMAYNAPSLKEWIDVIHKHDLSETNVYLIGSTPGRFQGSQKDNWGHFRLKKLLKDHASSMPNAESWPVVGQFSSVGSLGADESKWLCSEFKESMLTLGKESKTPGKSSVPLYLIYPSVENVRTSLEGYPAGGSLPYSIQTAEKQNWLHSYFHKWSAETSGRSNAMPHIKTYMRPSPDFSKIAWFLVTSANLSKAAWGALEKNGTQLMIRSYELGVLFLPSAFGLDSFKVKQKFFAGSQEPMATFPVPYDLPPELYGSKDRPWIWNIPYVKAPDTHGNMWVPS
#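 Here, a 5' biotin and 3' phosphotyrosine-FITC DNA oligonucleotide reports Tdp1 activity: intact substrate bridges AlphaScreen beads, while cleavage leaves a 3' phosphate and drops signal. All incubations at room temperature.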
# DT40 TDP1 CPT – DT40-hTDP1 cell growth loss with CPT | chicken DT40 Tdp1-/-;hTDP1 cells + 20 nM CPT, ATP luminescence, 48 h | Potency, µM (top dose mostly 46.2 µM), for inactives: at the top dose activity change, negative = growth inhibition, most hits filed as inhibitors | 420,000 compounds, 12% hits | AID 686979; note: nearly all actives have a fitted effect of over 55% in size
#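 Chicken DT40 Tdp1-/- cells complemented with human TDP1, 400 cells/well, exposed to compounds plus 20 nM camptothecin for at least 48 h at 37 C; viability read as ATP content by CellTiter-Glo luminescence.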
# RORgamma inh – inhibitors of mouse ROR gamma transcriptional activity | P51450 | Drosophila S2 Gal4-RORgamma UAS-luciferase reporter, 20 h | Potency, µM (doses to about 53.6 µM), without a hit: at the highest dose activity change, negative = inhibition, usual class: inhibitors | 310,000 compounds, 5.4% hits; note: nearly all actives have a fitted effect of over 60% in size
#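 Stably transfected Drosophila Schneider cells are the test system, with ROR gamma fused to Gal4 and luciferase under UAS control; luminescence is read after 20 hr of 700 uM copper sulfate induction at ambient temperature.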
# DT40 TDP1 no CPT – qHTS for Inhibitors of human tyrosyl-DNA phosphodiesterase 1 (TDP1): qHTS in cells in absence of CPT | DT40 Tdp1-/- hTDP1 cells, no CPT, ATP luminescence, 48 h | Potency, µM (titrated, usually from 46.2 µM), inactives show top-dose activity change, negative = growth inhibition, usual class: inhibitors | 420,000 compounds, 15% hits | AID 686978, 2013; note: nearly all actives have a fitted effect of over 55% in size
#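 DT40 Tdp1-/-;hTDP1 cells, no CPT (DMSO vehicle only), 400 cells/well; compounds pin-transferred; ≥48 hr, 37 °C; CellTiter-Glo 30 min RT dark, luminescence read.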
# Gal4-VP16 FLuc – Gal4-VP16 reporter inhibition counter-screen. 310,000 compounds, 3.5% hits. AID 2546. Potency, µM (doses to about 53.6 µM), for inactives: at the top dose activity, negative = inhibition, actives largely listed as inhibitors. Drosophila S2 Gal4-VP16 UAS-luciferase, luminescence, 20 h;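 note: Gal4-VP16 expression switched on by copper sulfate through the metallothionein promoter; nearly all actives have a fitted effect of over 50% in size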
# Numbers without * were called inactive; ? = inconclusive; / = no result given; [ ] = dose if it differs, or a comment. In the library only some 19% were active in any assay of this set; here they are far more common. Calls come from the whole dose curve; as a rule, active = well fitted curve in the direction sought with a large enough effect; inconclusive = small, poorly fitted or top-dose-only effect, or another doubt; inactive = no such curve, though single readings can be large; an effect the other way counts as inactive or inconclusive. % is set by controls: 0 for no effect and ±100 for the full control effect; potency is the fitted concentration of half-maximal effect.
SMILES,TDP1 inh,DT40 TDP1 CPT,RORgamma inh,DT40 TDP1 no CPT,Gal4-VP16 FLuc
CC(C)=CC(=O)N1CCC(N2CCC(C(=O)NCC3CCCO3)CC2)CC1 (centres undefined),3.7%,-2.8%,-2.4%,-6.3%,-6.6%
CNC(=O)N(C1=NCC(C)S1)c1ccc(F)cc1F (centres undefined),9.1%,?,?,-14.6%,6.6%
COc1ccccc1NC(=O)C(=O)NCC(c1ccc2c(c1)OCO2)N1CCN(C)CC1 (centres undefined),8.8%,?,/,?,/
N#CCCn1cc(C=C(C#N)C#N)c(-c2ccc(Cl)cc2)n1,-9.9%,16.4µM*,-131.5%,?,?
COc1ccc(C(=O)C2CCCN(C(=O)Cn3nc(C)nc3C)C2)cc1F (centres undefined),/,-5.6%,/,-13.6%,/
CCOC(=O)N(C)C[C@H]1OCc2cnnn2CCCC(=O)N([C@@H](C)CO)C[C@@H]1C,/,2.5%,/,5.4%,/
Cn1cc(/C=C(\NC(=O)c2ccccc2Cl)C(=O)NCCN2CCOCC2)c2ccccc21,4.9%,3.6%,-14.6%,?,-15.7%
Cc1ccccc1-n1ncc2c1CC(C)(C)CC2NC(=O)c1snnc1C (centres undefined),8.3%,?,14.2%,25.9µM*,-5.9%
CCN(CC)c1nc(C=Cc2ccc(N(C)C)cc2)c2nccnc2n1,/,23.1µM*,/,20.6µM*,/
O=C(C=Cc1ccc2c(c1)OCO2)C=Cc1ccc2c(c1)OCO2,/,?,/,23.1µM*,/
O=C(Nc1ccc(Cc2ccncc2)cc1)C1CCC(N2C(=O)C3C4C=CC(C5CC45)C3C2=O)CC1 (centres undefined),-1.0%,18.4µM*,?,14.6µM*,-17.6%
Cc1cccc(OCc2nc(CC(=O)Nc3ccc(C)cc3C)cs2)c1,3.6%,14.6µM*,/,?,/
Cc1cccnc1NC(=S)Nc1ccc(Cl)c(Cl)c1,-1.2%,-10.9%,?,?,?
COc1ccccc1C1C(C(N)=O)=C(C)Nc2nc(-c3ccc(Cl)cc3)nn21 (centres undefined),3.9%,2.8%,-2.2%,10.1%,-3.4%
S=c1[nH]ccn1-c1cccc(Cl)c1Cl,/,14.2%,7.94µM*,-4.4%,?
O=C(c1ccccc1F)N1CCN(c2cccc(C(F)(F)F)c2)CC1,4.2%,?,-0.1%,16.4µM*,-1.3%
COc1ccc2cc(C(=O)C3CCCN(C(=O)c4cccnc4)C3)ccc2c1 (centres undefined),5.7%,?,0.4%,?,-3.7%
COc1ccc(CCNC(=O)CCCCCNc2nc(=S)[nH]c3ccccc23)cc1OC,0.0%,?,?,18.4µM*,?
COc1ccc(-c2n[nH]c(=S)n2-c2ccc(Br)cc2)cc1OC,4.2%,7.2%,20µM*,2.2%,?
CCOc1ccc(Br)cc1/C=N/O,-1.0%,1.1%,7.9%,-10.4%,-1.2%
CCN(c1ccccc1)S(=O)(=O)c1ccc2[nH]cc(C(=O)NC3CCCCC3)c(=O)c2c1,3.8%,?,/,14.6µM*,/
CCN1C(=O)[C@H]2[C@@H](c3ccc(C)cc3)N[C@]3(CCCN(CC4CCCCC4)C3=O)[C@H]2C1=O,/,-12.6%,/,?,/
CCN(CC)S(=O)(=O)c1ccc(C(=O)Nc2ncn(Cc3ccccc3)n2)cc1,4.4%,-3.0%,-41.9%,-2.4%,-3.2%
CCOC(=O)c1c(N)sc2c1CCN(CCc1ccccc1)C2,/,?,0.1%,?,-4.2%
CN(C)c1cc[n+](CC(=O)Nc2ccc(OC(F)F)cc2)cc1,2.6%,23.1µM*,10.7%,14.6µM*,4.6%
SMILES,TDP1 inh,DT40 TDP1 CPT,RORgamma inh,DT40 TDP1 no CPT,Gal4-VP16 FLuc
Cc1c(Br)cc(-c2nnco2)cc1Br,4.1%,-6.2%,-30.8%,-10.9%,-11.4%
NC(=S)N/N=C/c1cn(CCC(=O)O)nc1-c1cccc(Br)c1,2.7%,10.4%,?,2.2%,-4.8%
COc1cccc(CN2C(=O)Nc3ccccc3C(=O)N2C(C)(C)C)c1,2.0%,-6.5%,16.1%,-5.5%,7.0%
O=C(Nc1ccc(F)cc1)c1cccc(N2C(=O)C3C4CCC(C4)C3C2=O)c1 (centres undefined),-0.6%,?,?,23.1µM*,3.4%
CC(=O)c1c(C)[nH]c(C(=O)CSc2nc3ccccc3n2C)c1C,-1.0%,14.6µM*,16.8%,9.2µM*,?
CCc1ccc(C(=O)CN2C(=O)NC3(CCc4ccccc43)C2=O)cc1 (centres undefined),2.0%,?,/,-19.5%,/
COc1ccc(CNC(=O)C/C(C)=N/NC(=O)c2ccc([N+](=O)[O-])cc2Cl)cc1,7.4%,6.1%,-17.6%,-14.3%,1.7%
Fc1ccc(-c2noc3ncnc(NCc4ccc(Cl)cc4)c23)cc1,2.1%,?,/,?,/
N#Cc1ccccc1NC(=O)CSc1nnc(N)s1,-4.8%[12.3 µM],0.6%,/,-13.2%,/
O=C(N/N=C\c1ccc([N+](=O)[O-])o1)c1ccc(O)cc1,-6.2%[56.1 µM],/,?,/,?
Cc1cc(C(=O)O)cc(Br)c1N,0.0%,15.0%,-23.3%,4.9%,-15.1%
COc1ccc(C(=O)/C=C/c2ccccc2C(F)(F)F)cc1,0.0%,29.1µM*,-25.9%,23.1µM*,23.5%
COc1ccc(C(=O)CC(=O)C(=O)Nc2ccccc2C(F)(F)F)cc1,/,10.3µM*,6.31µM*,6.51µM*,7.08µM*
CC1(C(=O)O)CCCN(C(=O)c2ccc(F)cc2Cl)C1 (centres undefined),/,5.1%,/,0.1%,/
Cc1ccc2[nH]c(O)c(N=NC(=O)CCc3ccccc3)c2c1Br,5.4%,16.4µM*,0.0%,?,-2.7%
Cc1ccccc1-n1cnc2cc(NCc3cccs3)ccc21,11.8%,?,?,23.1µM*,-7.5%
COc1ccc(C(=O)c2sc(Nc3ccccc3)nc2C)cc1,/,?,30.6%,?,3.6%
O=C(C1CCC(=O)N(C2CCCC2)C1)N1CCN(c2ccccc2Cl)CC1 (centres undefined),-1.4%,-21.5%,11.2%,5.4%,-3.1%
O=C(CCCCn1c(=O)c2ccccc2n(Cc2ccccc2F)c1=O)NCc1ccc2c(c1)OCO2,0.9%,-3.6%,/,?,/
CCCC1=Nc2cc(C(=O)NCc3ccc(OC)cc3)ccc2Sc2ccc(C)cc21,0.0%[12.3 µM],14.6µM*,/,9.2µM*,/
Cc1ccc(CN(Cc2ccco2)C(=O)c2ccc(Cl)cc2)o1,11.6%,-27.4%,/,?,/
CNc1nc(Cl)nc(NC(C)(C)C)n1,2.0%,-10.2%,-6.9%,-15.8%,-16.4%
Cc1ccc(CNC(=O)c2c(O)nc3ccccn3c2=O)cc1,1.0%,?,/,29.1µM*,/

# Screening data from PubChem BioAssay.
